rRNA inh HTS: inhibits bacterial ribosomal RNA function over humanized ribosomes. GFP signal change (wild-type ribosome), % (no concentration beside the values). 350,000 tested, 1.6% active. E. coli WT GFP vs humanized-ribosome RFP mutants, fluorescence, 24 h; hits give low values; DMSO median 0, no signal -100;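 active = significant combined selectivity score with lowered wild-type GFP, culture density cut under 30%, mutant RFP and density less affected; inactive = any of these conditions unmet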
CASP6 VEID inh: inhibitors of human caspase-6. inhibition, % at 12.5 µM. 350,000 tested, 0.53% active. AID 686996. P55212. purified caspase-6, Z-VEID-R110 cleavage fluorescence;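 active = mean inhibition across replicates at least about 35%, with every replicate also reaching that limit, limit read from the data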;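 note: 0% = median of neutral control wells and 100% = no fluorescence left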
Target sequence (P55212 24-179 limits assumed): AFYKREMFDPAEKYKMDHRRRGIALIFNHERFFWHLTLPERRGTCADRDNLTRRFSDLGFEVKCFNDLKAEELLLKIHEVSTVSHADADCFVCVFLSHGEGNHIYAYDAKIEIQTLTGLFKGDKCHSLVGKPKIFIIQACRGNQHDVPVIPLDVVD
Target sequence (P55212 194-293 limits assumed): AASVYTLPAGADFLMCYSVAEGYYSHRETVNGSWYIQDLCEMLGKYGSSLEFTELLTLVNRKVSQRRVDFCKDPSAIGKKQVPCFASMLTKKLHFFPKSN
AF4-AF9 inh: inhibitors of human MLL-AF4/AF9 interaction; P42568; AlphaScreen, biotin-AF4 peptide binding to FLAG-AF9; inhibition, % at 10 µM; 350,000 tested, 0.47% active;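 active = every replicate reaching a set inhibition limit, whatever the replicate mean, cut at about 25% in these data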;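 note: 0% = plate neutral control median and 100% = total signal loss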
RAD52 anneal inh: inhibitors of human RAD52 DNA annealing; recombinant RAD52 DNA annealing, FRET fluorescence; inhibition, % at 18.7 µM; 360,000 tested, 0.46% active; P43351;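 active = every replicate showing at least 50% inhibition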
NSD2 inh: blocks human histone methyltransferase NSD2; AID 743445; 310,000 tested, 0.54% active; NSD2 peptide methylation, AlphaScreen, 120 min; inhibition, % at 12.5 µM; in the data active = inhibition above about 50%
* marks the source's active call; other numbers are inactive results; ? = inconclusive; . = not tested or not shown. A selection: hits, their analogues and other compounds. The true share with any hit is near 2.5%.

SMILES	rRNA inh HTS	CASP6 VEID inh	AF4-AF9 inh	RAD52 anneal inh	NSD2 inh
C[C@H]1CN([C@@H](C)CO)C(=O)Cc2cc(NS(=O)(=O)c3cn(C)cn3)ccc2O[C@H]1CN(C)CC1CCCCC1	3.9	.	.	.	.
O=c1c2ccccc2nc2c3ccccc3c(NCCN3CCOCC3)nn12	.	.	.	.	-3.1
CCN(CC(=O)Nc1ccccc1OC)CC(=O)Nc1c(Cl)ccc(C)c1Cl	-26.0*	0.0	5.4	-20.9	-1.6
C[C@H](CO)N1C[C@H](C)[C@H](CN(C)S(=O)(=O)c2cccc(F)c2)OCc2cn(nn2)CCCC1=O	-3.2	.	.	.	.
O=C(/C=C/c1cccc([N+](=O)[O-])c1)NCCSCc1c(Cl)cccc1Cl	-17.4	-0.8	-3.5	-12.9	-0.4
CS(=O)(=O)N1[C@@H](C#N)[C@H](c2ccc(C#Cc3cccc(F)c3)cc2)[C@@H]1CO	-47.2	2.3	-8.1	-58.5	.
O=C(C[C@@H]1CC[C@H]2[C@@H](COC[C@H](O)CN2Cc2nccs2)O1)NCc1ccc(Oc2ccccc2)cc1	-1.5	1.1	1.7	17.1	.
COc1ccccc1-c1cc(C(=O)NN)[nH]n1	-20.4*	-1.5	-19.1	-1.5	-0.7
Cc1ccc([C@@H]2CC=C(C(=O)O)CN2S(=O)(=O)c2ccccc2C)cc1	-25.2*	-0.1	-2.2	-3.8	.
CN(C)CC(=O)NC[C@H]1N[C@@H](CO)[C@H]1c1ccc(-c2cccc(C#N)c2)cc1	1.7	-3.4	5.1	51.3*	.
Cc1ccc(S(=O)(=O)N2CCN(C(=O)COC(=O)c3ncc(Cl)c(Cl)c3Cl)CC2)c(C)c1	-22.8*	-4.6	1.0	2.5	.
COc1ccc(/C=N/NC(=O)CCSc2nc3ccccc3s2)cc1	-25.6*	1.0	7.9	-8.3	2.8
O=C(C[C@@H]1C=C[C@H](NC(=O)NC2CCCC2)[C@H](CO)O1)NCc1ccc(F)cc1	2.2	1.1	-3.0	-18.8	.
CCOC(=O)c1ccc(NC(=O)/C=C/c2cccs2)cc1	-26.2	-1.4	8.6	-8.7	-5.6
C[C@@H](NC(=O)C[C@H]1C[C@H]2c3cc(NC(=O)NC4CCCC4)ccc3O[C@H]2[C@H](CO)O1)c1ccccc1	0.9	-0.7	-1.5	0.8	.
O=C(C1CCCC1)N1CC2(C1)[C@@H](c1ccccc1)[C@H](CO)N2C(=O)c1cccnc1	2.2	-0.3	-6.2	-0.9	.
C[n+]1c(-c2ccccc2)cc2c(=Cc3ccc([N+](=O)[O-])cc3)c3ccccc3n21	-17.6	82.7*	61.4*	2.5	-0.6
COc1ccc(NC(=S)N(CCN2CCOCC2)Cc2cc3cc4c(cc3[nH]c2=O)OCCO4)cc1	15.9	38.2*	4.8	-45.4	4.1
C[C@H]1CN([C@@H](C)CO)C(=O)c2cccc(NC(=O)Nc3ccc(C(F)(F)F)cc3)c2O[C@@H]1CN(C)Cc1ccncc1	-6.3	1.2	7.0	-9.8	.
COc1ccccc1N1CCN(C2=Nc3cccc4cccc2c34)CC1	-51.2	3.2	30.0*	-13.8	20.9
CC(C)(C)c1ccccc1OCCCCCn1ccnc1	-54.8*	2.4	7.3	23.3	.
CC1Cc2ccccc2N1C(=O)COC(=O)c1cccc(Br)c1 (centres undefined)	-32.5*	-1.0	1.4	-20.1	-1.7
CN(C)CCCN(C(=O)c1ccco1)c1nc2ccc(Cl)cc2s1	-18.6	-4.0	11.7	37.7	.
O=C(N/C=C/c1ccco1)NCc1ccccc1	16.8	41.6*	-1.8	-49.8	20.5
C=CCn1cccc(C(=O)Nc2ccc(OC)cc2)c1=O	-12.0	-3.0	-1.4	-12.3	-1.4
SMILES	rRNA inh HTS	CASP6 VEID inh	AF4-AF9 inh	RAD52 anneal inh	NSD2 inh
CNCc1ccccc1Sc1cccc2ccccc12	.	.	.	.	33.7
CN(c1ccccc1)c1nc(N)c([N+](=O)[O-])c(N2CCCC2)n1	-26.7*	3.0	2.9	-10.9	9.1
CCCCCn1c(=O)[nH]c2cc(C(=O)NC3CCN(Cc4ccccc4)CC3)ccc2c1=O	0.9	-6.0	-29.3	-9.1	4.6
CS(=O)(=O)N1C[C@H](O)COC[C@@H]2O[C@H](CC(=O)NCc3ccc(-c4ccccc4)cc3)CC[C@H]21	-31.2	0.7	15.0	57.5*	.
O=C(N/N=C/c1ccc(N2CCOCC2)cc1)c1ccccc1NS(=O)(=O)c1cccs1	-39.9*	1.6	-0.5	-32.9	1.6
CN(CCO)c1ccc(C=NNc2ccc([N+](=O)[O-])cc2S(=O)(=O)Nc2ccccc2C(=O)O)cc1	-14.1*	37.3*	?	-44.1	.
Cc1cc(OCCCCOc2ccc(S(N)(=O)=O)c(C)c2)ccc1S(N)(=O)=O	-18.8*	0.1	-2.0	-15.7	-2.1
CN1CCCCC(NC(=O)COCc2ccccc2)C1=O (centres undefined)	-5.5	37.8*	.	-1.4	.
COc1ccc2c3c([nH]c2c1)[C@H](CO)N(C(=O)Nc1ccc(F)cc1)CC31CCN(S(=O)(=O)c2ccc(C)cc2)CC1	-3.3	0.5	-0.1	6.1	.
CN(C)c1ccc(/C(=N\O)C(F)(F)F)cc1	-30.9*	-0.9	5.5	-12.2	0.3
O=c1[nH]c2ccccc2nc1-c1c[nH]c2ccccc12	-25.6*	-5.4	-0.8	-29.3	-3.0
C[C@H](CO)N1C[C@H](C)[C@@H](CN(C)C(=O)CCC(F)(F)F)OCCCC[C@H](C)Oc2ccc(NC(=O)NC3CCCCC3)cc2C1=O	-3.0	-0.7	-3.2	6.0	.
O=C(C1CCC(CNc2c(N3CCCCC3)c(=O)c2=O)CC1)N1CCCCC1 (centres undefined)	2.6	-3.0	-15.8	7.2	.
CCOC(=O)c1sc(=S)n(C)c1NC(=O)c1cccc(Br)c1	-48.7*	-0.1	-4.3	-10.4	1.3
CCCNC(=O)N1[C@H](CO)[C@H](c2ccc(C3=CCCC3)cc2)[C@@H]1CNC(C)=O	2.5	.	.	.	.
Nc1ccccc1SC(CC(=O)c1ccccc1)c1ccc([N+](=O)[O-])cc1 (centres undefined)	-20.1*	-0.9	5.0	-15.5	2.0
COP(=O)(OC)c1ccc(NCc2cc(O)ccc2O)cc1	16.1	53.1*	-8.8	-3.4	26.3
COc1ccc(NC(=O)N2CCCCN3[C@H](CO)[C@@H](c4ccc(C#Cc5ccccn5)cc4)[C@H]3C2)cc1	5.4	.	.	.	.
O=C(C[C@@H]1C=C[C@@H](NS(=O)(=O)c2cccc(F)c2)[C@@H](CO)O1)NCc1ccc2c(c1)OCO2	-3.7	-1.1	1.9	4.7	.
CN(Cc1ccccc1)C(=O)C(C(=O)c1ccc(F)cc1)n1cc(Cl)ccc1=O (centres undefined)	-29.8*	0.7	0.0	-23.3	6.5
Nc1c(/C=C2/C=CC(=O)C(O)=C2)c(=O)nc2sc(CC(=O)N3CCCC3)nn12	8.0	48.3*	-1.8	-187.0	118.5*
O=C(c1ccc(Cl)cc1)N1CCN(c2ccnc3cc(Cl)ccc23)CC1	-29.4*	.	1.0	-1.0	0.1
CCOC(=O)c1c(C)nc(C)c(C(=O)OCC)c1-c1ccccc1	-40.8*	2.0	5.1	-10.6	-0.2
